Compound activity (PubChem BioAssay)
D2 PAM-1: human D2 receptor positive allosteric modulation | AID 624464 | potentiation, % (test concentration not listed) | 360,000 compounds, 0.23% hits | DiscoveRx D2 beta-arrestin cells, luminescence, 90 min; 100% = 57 uM dopamine signal | P14416; in the data active = potentiation above about 50%; inconclusive = mostly about 30% to 49%
Target sequence (P14416 whole entry, looked up): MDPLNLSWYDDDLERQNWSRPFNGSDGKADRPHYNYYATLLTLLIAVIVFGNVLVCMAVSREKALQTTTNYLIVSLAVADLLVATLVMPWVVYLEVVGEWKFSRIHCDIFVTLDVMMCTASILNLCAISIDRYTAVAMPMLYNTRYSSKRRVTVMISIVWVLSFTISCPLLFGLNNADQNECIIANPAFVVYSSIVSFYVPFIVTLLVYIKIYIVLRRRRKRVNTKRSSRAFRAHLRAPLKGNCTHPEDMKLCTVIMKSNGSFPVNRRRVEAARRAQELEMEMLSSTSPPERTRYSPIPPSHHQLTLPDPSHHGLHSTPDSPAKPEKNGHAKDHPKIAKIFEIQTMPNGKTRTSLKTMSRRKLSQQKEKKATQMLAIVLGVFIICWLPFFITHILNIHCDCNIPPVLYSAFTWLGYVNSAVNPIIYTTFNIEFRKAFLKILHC
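PathHunter D2 cells, attached overnight at 37 deg C, received compound in DMSO plus dopamine at EC20 (50 nM final) for 90 min at 37 deg C. Beta-arrestin recruitment was read as luminescence after 1 h with detection reagent at ambient temperature.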
D2 ag-1: human D2 receptor agonism in beta-arrestin assay | DiscoveRx PathHunter D2 beta-arrestin, luminescence, 90 min; 100% = 57 uM dopamine signal | P14416 | AID 624465 | 360,000 compounds, 0.084% hits | activation, % (test concentration not listed); in the data active = activation above about 40%; inconclusive = between about 15% and that limit
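Agonist mode: compounds alone added to overnight-plated D2 PathHunter cells for 90 min at 37 C, with 57 uM final dopamine (EC100) defining full response. Beta-arrestin recruitment detected by chemiluminescent reagent, read after 1 h at ambient temperature.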
D2 antagonist: antagonists of human D2 dopamine receptor; HEK293 TREx D2 cells, calcium flux, dopamine EC80; inhibition, % at 10 µM; 340,000 compounds, 2% hits; in the data active = inhibition above about 30%; inactive = below that, where a call was filed
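Tetracycline-induced HEK293 TREx cells expressing D2 receptor forced-coupled to calcium signalling, loaded with no-wash calcium dye. Compounds added and calcium flux read 180 s, then dopamine added at EC80 and read a further 180 s.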
D2 ag-2: agonists of human D2 dopamine receptor; P14416; HEK293 T-REx D2 cells, calcium flux agonist mode; activation, % at 2 µM; 340,000 compounds, 0.53% hits; AID 485358;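 active = activation over 3 SD above normal in the single-dose calcium agonist read, cut at about 30% in these data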
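Agonism is scored from calcium flux in a force-coupled, inducible HEK293 cell line expressing D2, read kinetically for 180 s after compound addition against dopamine controls.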
D2 PAM-2: positively modulates the human D2 dopamine receptor allosterically. 340,000 compounds, 0.34% hits. HEK293 T-REx D2, calcium flux, EC20 dopamine potentiation. AID 485347. potentiation, % at 10 µM;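 active = potentiation over 3 SD above the plate norm, cut at about 30% in these data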
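Potentiation of an EC20 dopamine calcium response is measured in a force-coupled, tetracycline-inducible Hek293 Trex D2 line. Compound-only kinetic reads over 180 s flag agonists before dopamine addition.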
Numbers stand for hits; – = inactive; ? = inconclusive; · = no result shown. Shown are actives, neighbours in structure and some others; about 2.4% of the full set was active somewhere.

SMILES | D2 PAM-1 | D2 ag-1 | D2 antagonist | D2 ag-2 | D2 PAM-2
Cc1ccccc1C(=O)NC1(C(F)(F)F)N=C(c2ccccc2)N(Cc2ccccc2)C1=O (stereo unspecified) | · | · | · | – | –
CCC1CCCCN1CC(=O)c1c(C)[nH]c2cc(C)ccc12 (stereo unspecified) | – | – | 33 | – | –
CC(=O)N1CCc2cc(Br)cc(S(=O)(=O)NCc3ccc(Cl)cc3)c21 | – | – | 68 | – | –
N/C(=N\OC(=O)c1cccs1)c1ccccc1 | ? | – | – | – | –
Brc1ccccc1OCCNCc1ccccc1 | – | – | 94 | – | –
CCOC(=O)N1CCN(CCC(=O)Nc2ccc(OC)cc2)CC1 | – | – | – | – | –
CC(NS(=O)(=O)c1ccc(F)cc1)C(=O)Nc1ccc2c(c1)OCCO2 (stereo unspecified) | – | – | · | · | ·
O=C(NCC1CCCCC1)c1ccc2sc([C@H]3C[C@H](O)[C@@H](CO)O3)nc2c1 | – | – | · | · | ·
COc1ccc(CCNC(=O)COC(=O)c2ccc(N3CCCC3=O)cc2)cc1OC | – | – | – | – | –
COc1cccc(C(C)NC(=O)C2CCCC2)c1 (stereo unspecified) | – | – | – | – | –
Cc1oc(C(C)(C)C)cc1C(=O)NC1CCN(Cc2ccccc2)CC1 | – | – | 85 | – | –
Cn1c(=O)c2ccccc2n(CC(=O)NCCC2=CCCCC2)c1=O | – | – | 41 | – | –
O=[N+]([O-])c1ccc(N2CCCC2)cc1NC(c1ccccc1)c1ccccc1 | – | – | 30.0 | – | –
Cc1ccccc1NC(=O)Cn1cc(S(=O)(=O)N2CCCC2)c(S(=O)(=O)N2CCCC2)c1 | · | · | · | – | –
Cc1nn(C(=O)Cn2ccc([N+](=O)[O-])n2)c(C)c1Br | – | – | – | – | 31
COc1ccc(C)cc1NC(=O)CN1C(=O)CSc2ccc(S(=O)(=O)N3CCCC3)cc21 | – | – | – | – | –
Cc1ccc(-n2ncc(C(=O)NCc3ccccc3)c2C2CCN(C(=O)OC(C)(C)C)CC2)cc1 | · | · | · | – | –
CC(=O)N(C(C)=O)N1C(=O)c2cccc3c(N4CCOCC4)ccc(c23)C1=O | – | – | – | – | –
CCn1nnnc1-c1ccc(OC)c(S(=O)(=O)Nc2ccc(C)c(C)c2)c1 | – | – | – | – | –
COc1ccccc1N1CCN(C(=O)c2ccc(CS(=O)(=O)c3ccccc3OC)o2)CC1 | – | – | – | – | 47
CCOc1ccc(NC(=O)CN2CCN(c3ccc(F)cc3)CC2)cc1S(=O)(=O)N1CCCC1 | – | – | · | · | ·
CC(C)(C)NC(=O)C(c1ccncc1)N(C(=O)c1csnn1)c1ccccc1 (stereo unspecified) | – | – | – | – | –
CCCCC(=O)Nc1cccc(C(=O)N/N=C/c2ccc(OC)cc2OC)c1 | – | – | – | – | –
Cn1cccc1CNC(=O)Nc1ccccc1 | – | – | – | – | –
CS(=O)(=O)c1nc(-c2ccc(Br)cc2)cc(-c2ccccc2)c1C#N | – | – | 41 | – | –
SMILES | D2 PAM-1 | D2 ag-1 | D2 antagonist | D2 ag-2 | D2 PAM-2
O=C(NCc1cccnc1)c1nn(-c2ccc(F)cc2)nc1CO | · | · | · | – | –
Cc1oncc1C(=O)Nc1ccc(C(F)(F)F)cc1 | – | – | 36 | – | –
Cn1c(CN2CCCC2)nc2cc(NC(=O)COc3ccc(Cl)cc3)ccc21 | – | – | 41 | – | –
C=CCc1ccccc1OCCNCc1ccccc1 | – | – | 69 | – | –
O=C(O)Cn1cc(/C=N/NC(=O)c2cc3cc(Br)ccc3o2)c2ccccc21 | – | – | – | – | –
CCC(C)NS(=O)(=O)c1ccc(OCC(=O)Nc2ccc3c(c2)OCCO3)cc1 (stereo unspecified) | – | – | – | – | 47.8
OC(c1cccc(Cl)c1)c1nccc2ccccc12 (stereo unspecified) | – | – | – | – | –
CC1(C(=O)NCc2ccc(F)cc2)Oc2ccccc2NC1=O (stereo unspecified) | – | – | 75.8 | – | –
COc1cccc(CNC(=O)c2ccc3c(c2)nc2n3CCCCC2)c1OC | · | · | · | – | ·
O=c1[nH]c2ccccc2n1CCCN1CCN(C(c2ccccc2)c2ccccc2)CC1 | · | · | 84 | – | –
CCc1nnc(N/N=C/c2c(F)cccc2Cl)n1N | – | 41 | – | – | –
COc1ccc(NC(=O)CN2CCN(C(=O)c3ccco3)CC2)c(OC)c1 | – | – | – | 39 | –
Cc1ccc(-c2noc(CCC(=O)NCCCN3CCN(c4cccc(Cl)c4)CC3)n2)cc1 | – | – | – | – | –
COc1n[nH]c(C(=O)Nc2cc(Cl)ccc2Cl)c1[N+](=O)[O-] | – | – | 32 | – | –
CN(CCCNC(=O)CCC(=O)N1CCOc2ccccc21)Cc1ccccc1 | – | – | – | – | –
c1ccc(N=C(c2cccs2)N2CCOCC2)cc1 | – | – | 31.8 | – | –
Cc1ccc(NC(=O)c2ccc([N+](=O)[O-])o2)c(C)c1 | – | ? | 33 | – | –
COc1ccccc1N1CCN(S(=O)(=O)c2c(C)[nH]c(C)c2C(=O)N2CCCC2)CC1 | – | – | 31 | – | –
Cc1ccc(S(=O)(=O)c2cn(C)c3cc(N4CCOCC4)c(F)cc3c2=O)c(C)c1 | · | · | · | – | –
Oc1ccc2nnc3c(Br)cnn3c2c1 | – | ? | – | 53 | –
CN1CCN(CC(=O)Nc2ccccc2[N+](=O)[O-])CC1 | – | – | – | – | –
O=C(CN1CCc2ccccc2C1)Nc1ccc(Br)cc1 | – | – | 58 | – | –
COc1cccc(N2CC(NC(=O)c3ccc(S(=O)(=O)N4CCCC4)cc3)CC2=O)c1 (stereo unspecified) | · | · | · | – | ·
CCOc1ccccc1-n1c(SCC(=O)NC)nnc1-c1ccco1 | – | – | – | – | –
Cc1ccc(-n2c(CNc3ccc(F)cc3)nnc2SCC(=O)NCc2ccco2)cc1 | – | – | 34 | – | –
SMILES | D2 PAM-1 | D2 ag-1 | D2 antagonist | D2 ag-2 | D2 PAM-2
Cc1ccc2c(Cl)c(C(=O)Nc3ccc4c(c3)OCO4)sc2c1 | – | – | 34 | – | –
CC1(C)C(c2ccccc2)=[N+]([O-])C2(CCCCC2=O)N1O (stereo unspecified) | – | – | 33 | – | –
COC(=O)c1ccc(CSc2nc3c(c(=O)[nH]2)CCC3)cc1 | – | – | · | – | –
O=C1NC(NS(=O)(=O)c2ccccc2)(C(F)(F)F)C(=O)N1c1ccc(F)cc1 (stereo unspecified) | – | – | 33 | – | –
O=C(Nc1ccc(Br)cc1)c1cc(-c2ccncc2)nc2ccccc12 | – | – | · | · | ·
COc1ccc(OC)c(-c2nc(C(=O)NC3CCN(Cc4ccccc4)CC3)cc3c2[nH]c2ccccc23)c1 | – | – | 81 | – | –
Cc1ccc2c(=O)cc(C(=O)Nc3c(C(=O)c4ccc(F)cc4)oc4ccccc34)oc2c1C | · | · | · | – | –
COc1ccc(/C=C(\C#N)C(=O)OC2CCOC2=O)cc1 (stereo unspecified) | – | – | 33.4 | – | –
